# Data from PubChem BioAssay AID624354 (Sanford-Burnham Center for Chemical Genomics, 2012).
# Among all 360,000 compounds or so, about 3,800 (1.1%) were called active. Only a selection was taken, and actives are over-represented in it overall. Unmarked numbers belong to inactive results.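 How the source made its calls: active means compounds causing at least 50% loss of cell viability in the single-dose screen, relative to plate controls; inactive means the rest.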
# Test: viability loss with TRAIL in NB7+C8 cells, primary screen, TRAIL sensitizer project, cell-based, ATPlite luminescence (AID 624354)
# Conditions: at 10 µM, active compounds read high
row,Compound,"inhibition (viability loss, TRAIL sensitization)"
1,Cc1ccccc1CN1C(=O)CSCC1(C)C(=O)Nc1c(C)cccc1C (stereo not drawn),-13%
2,C=CCN(c1ccc(C(=O)Nc2cc(C)cc(C)c2)cc1)S(C)(=O)=O,-8.04%
3,O=C(NC1CCCCC1)C(c1cc2ccccc2o1)n1c(=O)c(-c2ccco2)nc2ccccc21 (stereo not drawn),1.96%
4,COc1cccc(-c2sc3ccc(OC)cc3c2-c2ccc(OCCN3CCCCC3)cc2)c1,12.9%
5,CCCOc1ccc(Cc2c(Cl)nc(SC)nc2NC)cc1,31.2%
6,COCCN(C(=O)CSCc1ccc(C)cc1)c1c(N)n(CC(C)C)c(=O)[nH]c1=O,-0.426%
7,COc1ccc2nc(Nc3nc(-c4cc5ccccc5oc4=O)cs3)sc2c1,69.2% (active)
8,CC(C)COc1ccc(C(=O)NNC(=O)CCC(=O)c2cccs2)cc1,-0.727%
9,COc1ccc(C2SCCN2S(=O)(=O)c2ccccc2)cc1OC (stereo not drawn),0.617%
10,CC(=O)Nc1ccc2nc(NC(=O)CS(=O)(=O)c3ccc(F)cc3)sc2c1,-11.1%
11,Cc1ccc(Cc2c(-c3ccccc3)nc3ccc(Cl)cn23)cc1,8.97%
12,CN(C)S(=O)(=O)c1ccc(N2CCCC2=O)c([N+](=O)[O-])c1,4.63%
13,N#CCCn1ncc2ccccc21,-30.7%
14,O=C(Nc1nc2ccc([N+](=O)[O-])cc2s1)c1ccncc1,53.2% (active)
15,CN1C(=O)c2ccccc2C(C(=O)NCCCN2CCCC2)C1c1c[nH]c2ccccc12 (stereo not drawn),61.6% (active)
16,Cc1cc2cc3c(cc2nc1SCC(=O)Nc1c(C)cccc1C)CCC3,3.78%
17,Cc1ccc(-c2cc(C(=O)N/N=C/C=C/c3ccccc3)n[nH]2)o1,0.486%
18,O=C(CSC(=S)N1CCOCC1)c1ccccc1,57.5% (active)
19,Cc1ccc(OCCCC(=O)Nc2ccc3c(c2)OCCO3)cc1,-4.22%
20,O=C(Nc1cccc(F)c1)N1C2CCC1CC(O)(c1cccnc1)C2 (stereo not drawn),-0.997%
21,CC(=O)C[C@H](O)CC(=O)[C@@H]1OC(=O)[C@@H](C)C/C=C\Cc2ccccc21,-3.79%

row,Compound,"inhibition (viability loss, TRAIL sensitization)"
1,CN(C(=O)CSc1cccc[n+]1[O-])C1CCCCC1,9.54%
2,COc1ccc(-c2cn3ccsc3n2)cc1,54.1% (active)
3,Cc1ccc(-c2c3c(=O)n(C)c(=O)n(C)c3cn2-n2cnnc2)cc1,-15.5%
4,Cc1nn(-c2ccccc2)nc1C(=O)OCC(=O)N1CCCCC1C (stereo not drawn),10.3%
5,CC1CN(C(=O)CCC(=O)NCCCN2CCC(Cc3ccccc3)CC2)c2cc(Cl)ccc2O1 (stereo not drawn),40.8%
6,CCN(C(=O)COc1cccnc1[N+](=O)[O-])C1CCS(=O)(=O)C1 (stereo not drawn),-20.2%
7,C=CC(COCc1ccccc1)N(CC(=O)OC)S(=O)(=O)c1cc(Br)ccc1OC (stereo not drawn),2.56%
8,CC(=O)Nc1cccc(C(=O)OCC(=O)c2ccc3c(c2)OCO3)c1,61.4% (active)
9,CCN(CC(=O)Nc1ccc(C)c(S(=O)(=O)N(C)C)c1)Cc1ccccc1,9.33%
10,CCCOC1CCCN(Cc2cn(C)nc2-c2ccccc2F)C1 (stereo not drawn),3.04%
11,CCCc1cc(C(=O)Nc2ccc(Cl)cn2)cs1,48.6%
12,O=C(/C=C/c1ccc(Cl)cc1)NCCCn1ccnc1,-4.39%
13,CCC(=O)Nc1ccc(S(=O)(=O)Nc2c(NC)c3ccccc3oc2=O)cc1,1.26%
14,CC(=O)c1nnn(-c2ccc(Cl)cc2C#N)c1C,2.75%
15,CCOc1ccccc1-n1c(SCC(=O)N2CCCC2)nnc1-c1ccoc1C,2.53%
16,O=c1c2cc(-c3ccccc3)sc2nc2n1N=C(c1cccs1)CS2,56.6% (active)
17,CCc1ccc(CNC(=O)C2CC(=O)N(CCc3ccc(C)cc3)C2)cc1 (stereo not drawn),8.62%
18,CC(C)CCC(C)NC(=O)c1ccc2nccnc2c1 (stereo not drawn),13.2%
19,Cc1ccc(NC(=O)c2oc3ccccc3c2C)c([N+](=O)[O-])c1,3.18%
20,COc1ccc(-n2cnc3cc(NCc4ccco4)ccc32)cc1,16.5%
21,CC(C)C[C@@H](COc1ccccc1)N1CCN(CC(C)C)CCC1=O,-6.68%

row,Compound,"inhibition (viability loss, TRAIL sensitization)"
1,COc1cccc(/C=C/c2ccc3ccccc3n2)c1OC(C)=O,65.1% (active)
2,Cc1ccc(N2C(=O)C3C(c4ccccc4)(C2=O)C3(c2ccccc2)c2ccccc2)cc1 (stereo not drawn),11.6%
3,COc1ccc(OC)c(Cc2cnc3nc(N)nc(N)c3c2C)c1,84% (active)
4,CCC(C)c1ccc(O)c(/C=N/O)c1 (stereo not drawn),51% (active)
5,Cc1ccc(NNC(=O)C2CCC2)cc1C,-7.51%
6,CCOC(=O)CCc1c(C)c2ccc(OCc3nn[nH]n3)c(C)c2oc1=O,-5.29%
7,C=CCn1c(C)cc(C(=O)CN2C(=O)c3ccccc3C2=O)c1C,52% (active)
8,CCCNC(=O)C1(C)CCN1C(=O)Cc1ccc(-c2ccccc2)cc1 (stereo not drawn),5.54%
9,CCN(CC)S(=O)(=O)c1ccc(N2CCOCC2)c(NC(=O)C2CSC3(C)CCC(=O)N23)c1 (stereo not drawn),-1.07%
10,COC(=O)[C@]12CCCCC=C1N(Cc1cccc3ccccc13)C(=O)[C@H](CC(=O)N1CCOCC1)C2,-17.8%
11,CC1=NNC(=O)C1CCC(=O)N/N=C\c1cccc(Cl)c1 (stereo not drawn),-5.29%
12,O=C(NCc1ccccn1)[C@@H]1CCCN1C(=O)[C@@H]1CCCN1C(=O)c1ccccc1,-14%
13,COC(=O)c1cc(NS(=O)(=O)c2ccc3c(c2)c(=O)n(C)c(=O)n3C)cc(C(=O)OC)c1,15.9%
14,COc1ccc(-n2nnnc2SCC(=O)NCc2cccs2)cc1,1.36%
15,NC(=O)c1c(NC(=O)c2ccccc2)sc2c1CCCC2,53.3% (active)
16,Cc1cnc(NC(=O)c2ccccn2)s1,56% (active)
17,Cc1ccc(CN2CC(N3CCC(Cc4ccccc4)CC3)CS2(=O)=O)cc1 (stereo not drawn),-13.4%
18,CC(C)(C)c1nc2ccccc2c(=O)n1N1C(=O)c2ccccc2C1=O,11.4%
19,COc1ccc(/C=N/Nc2ccccc2C(=O)O)cc1,55.9% (active)
20,COc1ccc(C(C)(O)c2nc(-c3cc(F)cc(F)c3)cs2)cc1 (stereo not drawn),21%
21,Nc1nc(NC(=O)/C=C/c2ccccc2)nn1-c1ccccc1,15%
